{"source": "the OligoGym collection"}
{"molecular_target": "ZHX1", "assay": "pooled miR-30 sensor sort-seq; sequence = guide strand", "conditions": "shRNA"}
{"sequence": "TAAGTATACATTTACTACGTGA", "sensor-assay potency score (higher = more potent)": -0.517}
{"sequence": "TAAATTAGTATGAACTTTCAGT", "sensor-assay potency score (higher = more potent)": -0.00447}
{"sequence": "TTCTTCTTCTCTGTAAACCAAG", "sensor-assay potency score (higher = more potent)": -1.18}
{"sequence": "TTAAACTGAACATTTCTTCTAC", "sensor-assay potency score (higher = more potent)": 0.706}
{"sequence": "TTGCTCATTAAGAAACTTGTGC", "sensor-assay potency score (higher = more potent)": -0.28}
{"molecular_target": "ZIC5", "assay": "pooled miR-30 sensor sort-seq; sequence = guide strand", "conditions": "shRNA"}
{"sequence": "TGTATGAGTACGCTTGTGGATC", "sensor-assay potency score (higher = more potent)": -1.35}
{"sequence": "TAGTAGGGCTTGTCACTGGTGT", "sensor-assay potency score (higher = more potent)": -0.153}
{"sequence": "TCGAATCTTGCAGTAGTAGGGC", "sensor-assay potency score (higher = more potent)": 0.408}
{"sequence": "TGTCATATTCTGAAGCGGCTGG", "sensor-assay potency score (higher = more potent)": 0.253}
{"sequence": "TGAATCTTCATGTGCTTCCTCA", "sensor-assay potency score (higher = more potent)": -0.349}
{"sequence": "ATGAGTACGCTTGTGGATCTTG", "sensor-assay potency score (higher = more potent)": -0.744}
{"sequence": "TCATCTTCAGTCTCAGAGGTGG", "sensor-assay potency score (higher = more potent)": -0.487}
{"sequence": "TTGCAGATGAGCTCCTGCTTGA", "sensor-assay potency score (higher = more potent)": -0.229}
{"sequence": "TTTGTCACAGCCTCGAATCTTG", "sensor-assay potency score (higher = more potent)": -0.0738}
{"sequence": "TTGAGGTTGGTCACCTGAGGGG", "sensor-assay potency score (higher = more potent)": -0.565}
{"sequence": "TTGGTGGTGGTGTAGCCCGAGA", "sensor-assay potency score (higher = more potent)": -1.57}
